According to the supplement of paper PMC6897291:

Key:
U-2932 [1] = test: growth inhibition by drug alone (1 - RLU/untreated control) (fraction); higher = stronger inhibition; conditions: 177Lu-lilotomab satetraxetan 0 ug/ml
In short: (§1)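 Plates pre-printed with the Selleck Cambridge Cancer Compound library at 10/100 nM (RIVA) or 10/1,000 nM (U-2932) received 3,000 cells/well. These cells had been washed after 18 h untreated or with a radiolabelled anti-CD37 antibody conjugate (~600 MBq/mg; 0.5 µg/ml RIVA, 1 µg/ml U-2932). Growth inhibition was obtained from RealTime-Glo luminescence in relation to untreated no-drug wells. Each daily read from day 3, taken after 1 h at 37°C, was converted as 1 − RLU/mean of 48 such wells per plate.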

RIVA [2] = test: as above; conditions: 177Lu-lilotomab satetraxetan 0 ug/ml
In short: as §1

U-2932 [3] = test: growth inhibition by drug plus 177Lu-lilotomab satetraxetan (1 - RLU/untreated control) (fraction); higher = stronger inhibition; conditions: 177Lu-lilotomab satetraxetan 1 ug/ml
In short: as §1

RIVA [4] = test: as above; conditions: 177Lu-lilotomab satetraxetan 0.5 ug/ml
In short: as §1

SMILES	growth inhibition by drug alone (U-2932 [1]; 10 nM, time (day): 3)	growth inhibition by drug alone (U-2932 [1]; 10 nM, time (day): 4)	growth inhibition by drug alone (U-2932 [1]; 10 nM, time (day): 5)	growth inhibition by drug alone (U-2932 [1]; 10 nM, time (day): 6)	growth inhibition by drug alone (U-2932 [1]; 1000 nM, time (day): 3)	growth inhibition by drug alone (U-2932 [1]; 1000 nM, time (day): 4)	growth inhibition by drug alone (U-2932 [1]; 1000 nM, time (day): 5)	growth inhibition by drug alone (U-2932 [1]; 1000 nM, time (day): 6)	growth inhibition by drug alone (RIVA [2]; 10 nM, time (day): 3)	growth inhibition by drug alone (RIVA [2]; 10 nM, time (day): 4)	growth inhibition by drug alone (RIVA [2]; 10 nM, time (day): 5)	growth inhibition by drug alone (RIVA [2]; 10 nM, time (day): 6)	growth inhibition by drug alone (RIVA [2]; 100 nM, time (day): 3)	growth inhibition by drug alone (RIVA [2]; 100 nM, time (day): 4)	growth inhibition by drug alone (RIVA [2]; 100 nM, time (day): 5)	growth inhibition by drug alone (RIVA [2]; 100 nM, time (day): 6)	growth inhibition by drug plus 177Lu-lilotomab satetraxetan (U-2932 [3]; 10 nM, time (day): 3)	growth inhibition by drug plus 177Lu-lilotomab satetraxetan (U-2932 [3]; 10 nM, time (day): 4)	growth inhibition by drug plus 177Lu-lilotomab satetraxetan (U-2932 [3]; 10 nM, time (day): 5)	growth inhibition by drug plus 177Lu-lilotomab satetraxetan (U-2932 [3]; 10 nM, time (day): 6)	growth inhibition by drug plus 177Lu-lilotomab satetraxetan (U-2932 [3]; 1000 nM, time (day): 3)	growth inhibition by drug plus 177Lu-lilotomab satetraxetan (U-2932 [3]; 1000 nM, time (day): 4)	growth inhibition by drug plus 177Lu-lilotomab satetraxetan (U-2932 [3]; 1000 nM, time (day): 5)	growth inhibition by drug plus 177Lu-lilotomab satetraxetan (U-2932 [3]; 1000 nM, time (day): 6)	growth inhibition by drug plus 177Lu-lilotomab satetraxetan (RIVA [4]; 10 nM, time (day): 3)	growth inhibition by drug plus 177Lu-lilotomab satetraxetan (RIVA [4]; 10 nM, time (day): 4)	growth inhibition by drug plus 177Lu-lilotomab satetraxetan (RIVA [4]; 10 nM, time (day): 5)	growth inhibition by drug plus 177Lu-lilotomab satetraxetan (RIVA [4]; 10 nM, time (day): 6)	growth inhibition by drug plus 177Lu-lilotomab satetraxetan (RIVA [4]; 100 nM, time (day): 3)	growth inhibition by drug plus 177Lu-lilotomab satetraxetan (RIVA [4]; 100 nM, time (day): 4)	growth inhibition by drug plus 177Lu-lilotomab satetraxetan (RIVA [4]; 100 nM, time (day): 5)	growth inhibition by drug plus 177Lu-lilotomab satetraxetan (RIVA [4]; 100 nM, time (day): 6)
O=c1cc(N2CCOCC2)oc2c(-c3cccc4c3sc3ccccc34)cccc12	0.114	0.0778	-0.0783	-0.126	0.206	0.176	0.0314	-0.00386	0.21	0.183	0.173	-0.0317	-0.363	-0.241	-0.261	-0.43	0.0719	0.131	0.166	0.2	0.312	0.318	0.34	0.421	0.597	0.621	0.62	0.635	0.447	0.499	0.523	0.529
O=C1NC(=O)/C(=C\c2cccc(C(F)(F)F)c2)S1	-0.0629	-0.0752	-0.145	-0.158	-0.0663	-0.0763	-0.118	-0.219	-0.238	-0.269	-0.325	-0.41	-0.524	-0.503	-0.514	-0.584	-0.0851	-0.0351	0.0122	0.101	-0.0652	-0.0183	0.0099	0.134	–	–	–	–	–	–	–	–
Nc1ccc(C(=O)Nc2cccc(-c3nc(N4CCOCC4)c4oc5ncccc5c4n3)c2)cn1	0.123	0.0927	0.0179	-0.0139	0.195	0.203	0.118	0.206	-0.00332	-0.02	-0.0954	-0.385	0.0916	0.0201	0.0261	-0.0381	0.00496	0.0368	0.0937	0.133	0.163	0.259	0.223	0.329	0.467	0.548	0.558	0.579	0.541	0.566	0.558	0.533
Cc1[nH]c(/C=C2\C(=O)Nc3ccc(S(=O)(=O)N(C)c4cccc(Cl)c4)cc32)c(C)c1C(=O)N1CCN(C)CC1	-0.0104	0.00253	-0.0727	-0.198	-0.0486	-0.0391	-0.0232	0.0376	-0.187	-0.174	-0.209	-0.352	-0.317	-0.305	-0.286	-0.342	-0.0184	0.0537	0.0856	0.0845	-0.011	0.0937	0.135	0.249	0.489	0.536	0.543	0.552	0.412	0.518	0.528	0.523
